We go through 40 molecules from PubChem BioAssay (NCI).

Compounds without any hit were thinned out: in the full panel of roughly 83,000, 20% have a hit.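 A percent growth of 40 corresponds to 60% growth inhibition; 0 means no net growth; -100 means all cells died. Active threshold: below 10.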 Active and inactive are the calls of the source.

In the test the test system is HL-60(TB) leukemia. Put plainly: NCI-60 one-dose screen, 48 h (100 = growth as untreated, 0 = no growth, -100 = all killed). The settings on record: 10 µM unless noted.
Consider `O=C(N1CCC(CN=c2cc3n(-c4ccc(Cl)cc4)c4ccccc4nc-3cc2Nc2ccc(Cl)cc2)CC1)N1CC1`, for which the growth was -73.3% (active). To `O=C1Nc2ccccc2/C1=N/N=C/c1ccc(OC2OC(CO)C(O)C(O)C2O)cc1` (stereo not given) belongs 101% (inactive); to `O=C(CN1CCN(C(=O)c2ccccc2)CC1)Nc1ccccc1SCc1ccccc1`, 80.5% (inactive); to `COC(=O)C1(C)COP(=O)(NC23CC4CC(CC(C4)C2)C3)OC1` (stereo not given), 119% (inactive). The figure for `COc1ccc(-n2c(SCc3cc(OC)c(OC)c(OC)c3)nc3ccc(C)cc3c2=O)cc1` is 31.1% (inactive); for `O=c1cc(C2NNC(=S)N2)c2ccc3ccccc3c2o1` (stereo not given) it is 102% (inactive); for `COc1cc(C(=O)O)c(O)c(C(C)(C)C)c1` it is 106% (inactive).

With `N=C(N)c1ccc(-c2ccc(-c3ccc(Cl)cc3Cl)o2)nc1`, the growth is -26.7% (active). To `COc1cc(OC)c(C(=O)/C=C/c2cccc(OC(C)=O)c2)cc1CC=C(C)C` belongs 8.14% (active). To `Cc1[nH]n(-c2ccccc2)c2nc3nncc3c(-c3ccc(Cl)cc3)c12` belongs 110% (inactive).

Consider `COc1cc(/C=C2\CCC/C(=C\c3cc(CN4CCOCC4)c(O)c(OC)c3)C2=O)cc(CN2CCOCC2)c1O`, for which the growth was 4.24% (active). To `COC(=O)[C@H](C)NC(=O)NC(=O)NC(=O)CI` belongs -51% (active). The figure for `CCN(CC)CCNc1nc2ccccc2c2c(=O)c3cc(Cl)ccc3sc12` is 78.1% (inactive); for `CCN1CCN(c2nc(NNC(=O)c3cccc(OC)c3)nc(N3CCN(C(c4ccccc4)c4ccccc4)CC3)n2)CC1` it is 28.4% (inactive). For `c1cc(C2CCCCC2)ccc1OCCCCCCN1CCNCC1`, the growth is -38.4% (active). The figure for `COc1ccc(-c2nc3sc(-c4cc(OC)c(OC)c(OC)c4)nn3c2/C=C2/C(=O)Nc3ccc(F)cc32)cc1` is 35.8% (inactive). The figure for `Cc1c(N2CCCCC2)[nH]c2ccccc12` is 101% (inactive); for `O=C(N(c1ccccc1)c1ccccc1)n1cc(I)c2nc(Cl)nc(Cl)c21` it is 22.9% (inactive); for `COC(=O)N[C@@H](C)CNc1nccc(-c2cn(C(C)C)nc2-c2cc(Cl)cc(NS(C)(=O)=O)c2F)n1` it is 26.6% (inactive). For `COc1cc(C2Nc3ccccc3S2)cc(CN2CCOCC2)c1O` (stereo not given), the growth was 80.6% (inactive).

On to `Cc1cc(N/N=C/c2nc(-c3ccc(Cl)cc3)oc2C)c2cc(Cl)ccc2n1`, for which the growth was 8.08% (active). In the case of `O=C1OC(c2ccccc2)C(O)=C1c1ccccc1` (stereo not given), the growth is 101% (inactive). Take `COc1ccc(NC(=O)Nc2ccc(OCCCCCC(=O)NO)cc2)cc1`: the growth is 97.6% (inactive). To `CC1c2ccccc2N(S(=O)(=O)c2ccccc2)C1C` (stereo not given) belongs 67.6% (inactive). To `CSc1nc(=O)n(Cc2ccc(Cl)cc2)c(=O)[nH]1` belongs 105% (inactive); to `N#Cc1c(-c2ccc(Cl)cc2)nc(NN2C(=O)c3ccccc3C2=O)nc1N1CCOCC1`, 99.8% (inactive); to `CCCn1nc(C(=O)N2CCCCC2)c2c1CCC(N1CCC(c3ccncc3)CC1)C2` (stereo not given), 96.6% (inactive). To `NC(=S)N/N=C/c1ccc(OC(=O)COc2ccccc2)cn1` belongs 35.3% (inactive). `O=C(CCc1nnc(Cn2cncn2)o1)c1nc2ccccc2[nH]1`: the growth is 108% (inactive). To `CC1C(c2ccccc2)OCCN1C(=S)Nc1ccc(S(=O)(=O)N2CCCCC2)cc1` (stereo not given) belongs 89.1% (inactive); to `COc1cccc(C(=O)OCCn2nc3c4c(cccc42)C(=O)c2ccccc2-3)c1O`, 0.071% (active); to `C=C1C(=O)O[C@H]2[C@H]1CC/C(COC(=O)/C=C\C(=O)NCc1ccc(Cn3c(=O)sn(-c4ccc(C#N)cc4)c3=O)cc1)=C\CC[C@@]1(C)O[C@@H]21`, -40.3% (active). The figure for `COc1ccc2c(c1)OC(N)=C(C#N)C2c1ccc(F)c(F)c1` (stereo not given) is -18.4% (active); for `CC(C(=O)O)N1C(N)=NNC1c1ccccc1O` (stereo not given) it is 92.8% (inactive). As to `O=C1c2ccccc2OC=C(c2ccccc2)N1CCCCNc1ccc(S(=O)(=O)Nc2ncccn2)cc1`, the growth is 73.1% (inactive). The figure for `Nc1c(C(=O)Nc2ccncc2)sc2nc3c(cc12)CCCCCCCC3` is -54.9% (active); for `CC(C)(CO)N(CCO)CCO` it is 103% (inactive); for `COc1ccc2c(c1)C(C)Cc1c(Cl)nc(C)nc1N2C` (stereo not given) it is 11.3% (inactive). To `C=C1C(=O)O[C@H]2[C@H]1CC/C(CNC(=O)/C=C/c1ccccc1F)=C\CC[C@@]1(C)O[C@@H]21` belongs -31.9% (active); to `CCn1cc(C(=O)O)c(=O)c2cc(F)c(N3CCN(S(=O)(=O)c4c(C)cc(C)cc4C)CC3)cc21`, 73% (inactive).
